We go through 40 compounds from the supplement of paper PMC9477273.

The structures appear in SMILES notation.

The experiment relates to DRIVER-selected RNA biosensor (aptazyme) pool. Description: maximum fold change of ribozyme cleavage across biosensor pool versus no-compound control; higher = stronger biosensor response (ligand inhibits cleavage). The conditions noted are these: 10 µM. The method, then: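 CleaveSeq: a pool of resynthesized hammerhead-ribozyme RNA biosensors (sTRSV scaffold with randomized loops, 1,730 sequences) was T7-transcribed at 37 °C for 15-30 min with a single compound at 10 µM. Cleaved and uncleaved products were counted by NGS, and fold change of cleavage was computed against the DMSO-only condition. The value is the maximum fold change of cleavage over all biosensors in the pool. About 255 compounds were tested individually.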
`COc1ccc(C=C2C(=O)c3ccccc3C2=O)cc1O` showed a maximum fold change of 4.65.
In the case of `COc1cccc(/C=N/NC(=N)N)c1O` it was 5.16; in that of `CC1=[N+](CCCS(=O)(=O)O)SC2C=CC(Cl)=CC12` (stereo not given), 1.77; in that of `CN(CCCNC(=O)c1ccc(CS(=O)(=O)Cc2cccc(Cl)c2)o1)C1CCCCC1`, 1.94.
Take `O=C(c1cc(-c2ccccc2)n[nH]1)N1CCn2c1nc1ccccc12`: the maximum fold change came to 5.17.
For `N/C(=N\OC(=O)N1CCOCC1)c1ccccn1` the value was 2.1.
In turn, `COc1ccc(C(=O)Cc2cc3cccc(OC)c3oc2=O)cc1` showed a maximum fold change of 1.82.
For `CCN1CCN(C(=O)c2ccc(Cn3c(SCc4ccccc4F)nc4ccncc43)cc2)CC1` the value was 2.65.
In the case of `CCc1nc2ccc(C(=O)NCCc3ccco3)cc2nc1CC` it was 2.69; in that of `O=C(CCc1ccccc1)N1CCC(c2ccccc2)C1` (stereo not given), 1.79.
In the case of `CNc1cnn(C23CC4CC(CC(CC(=O)O)(C4)C2)C3)c(=O)c1Cl` it was 4.5; in that of `Cc1nc(N2C(=O)c3oc4ccccc4c(=O)c3C2c2ccc(Cl)cc2)sc1C` (stereo not given), 2.07; in that of `N#C/C(=Cc1c(Oc2ccccc2Cl)nc2n(c1=O)cccc2)/c1nc2c([nH]1)cccc2`, 7.4.
`COc1cc(CNCc2c(C(=O)O)c(C)n(Cc3ccc(F)cc3)c2C)cc(OC)c1OC` displayed a maximum fold change of 3.4.
For `COc1ccc(OC)c(/C=C2/N=C(c3ccc(OC)c(Br)c3)OC2=O)c1` the value was 2.65; for `O=C(Cn1ccc2cc(S(=O)(=O)N3CCCC3)ccc21)NC1CC1`, 2.36.
For `O=C(NCc1ccco1)c1ccccc1Br` the value was 2.5; for `COCCNCc1c(C(=O)O)c(C)n(Cc2ccccc2F)c1C`, 2.4; for `Cc1ccc(C(=O)/C=C2\Nc3ccccc3NC2=O)cc1C`, 7.35.
For `COC(=O)/C(C#N)=C/c1c(Oc2ccccc2Cl)nc2ccccn2c1=O` the value was 3.58.
As to `C=Cc1ccc(Cn2c(C)c(CNCCc3ccccc3)c(C(=O)O)c2C)cc1`, the maximum fold change was found to be 2.07.
For `CCOc1cc(C(=O)C(=O)c2ccc(OC)c(OCC)c2)ccc1OC` the value was 2.92; for `CCOc1ccc(CCNC(=O)CCn2c(=O)c3cccn3c3cccnc32)cc1OCC`, 2.67; for `CCOc1cc(C2c3c(-c4ccccc4O)n[nH]c3C(=O)N2CCO)ccc1OCc1ccccc1` (stereo not given), 3.55.
For `COc1ccc(/C=C2N=C(c3ccc(Cl)c(Cl)c3)OC2=O)cc1` the value was 2.84; for `COc1ccc(/C=C/C(=O)Nc2nc3ccc(S(C)(=O)=O)cc3s2)cc1Br`, 3.76; for `COCCN1C(=O)c2ccccc2C(C(=O)N2CCC(C)CC2)C1c1cn(C)c2ccccc12` (stereo not given), 4.72.
`CCOc1ccc(S(=O)(=O)N2CCN(Cc3ccccc3)CC2)c2cccnc12`: the maximum fold change was 5.08.
Turning to `Cc1cc(NC(=O)CSc2nc3ncccc3c(=O)n2CCc2ccccc2)[nH]n1`, the maximum fold change is 3.45.
For `CCCCOc1ccc(CNC2=NS(=O)(=O)C(c3ccc(C(C)C)cc3)=C2C)cc1` the value was 3.52.
For `Cc1ccccc1-c1nc(CS(=O)(=O)CC(=O)N2CCN(Cc3ccccc3)CC2)c(C)o1` the value was 3.66; for `COc1cc(C(=O)N(Cc2ccccc2F)C2CCS(=O)(=O)C2)cc(OC)c1OC` (stereo not given), 2.18.
For `Cc1ccc(OCC(=O)N(Cc2ccccc2F)C2CCS(=O)(=O)C2)cc1C` (stereo not given) the value was 2.91; for `Cc1cc2cc(CNC(=O)C3CCCC3)ccc2[nH]1`, 5.24.
On to `COc1ccc2nc3oc(C(=O)NCCCN4CCC(Cc5ccccc5)CC4)cc3cc2c1`, for which the maximum fold change worked out at 5.98.
For `COc1ccc(/C=c2\s/c(=C/C(=O)c3ccc(C)cc3)[nH]c2=O)cc1OC` the value was 2.47; for `O=C(c1ccccc1O)N1CCOCC1`, 1.99; for `O=c1c2cccnc2n(Cc2ccc(Cl)cc2)c(=O)n1CCc1ccccc1`, 2.13.
Compound `CC1CCN(CCCNC(=O)c2ccc(CS(=O)(=O)Cc3ccc(Cl)cc3)o2)CC1` showed a maximum fold change of 2.2.
For `CCOc1ccc(/C=C2\SC(N3CC(C)OC(C)C3)=NC2=O)cc1` (stereo not given) the value was 2.08.
